Reference: ChEMBL document CHEMBL3988442, “University of Dundee, Small-Polar-MMV Screening Library” (2021)
Out of some 69,000 compounds screened, about 950 (1.4%) showed an effect of 50% or more. The entries come from a sample that favours strong results as a whole.

System: Mycobacterium tuberculosis
Test: Cornell M. t heat shock assay; also: in the data most compounds retested in dose-response had high values
Type: functional, organism-based
Parameters: dose or concentration left out as unconfirmed

Row | SMILES | Percent Effect
1 | Cc1cnn(C2CN(Cc3nc4cc(Cl)ccc4n3C)C2)c1 | 84.58%
2 | Fc1ccc(CN[C@@H]2COC[C@H]2c2ccc(F)cc2)cc1.O=C(O)CC(O)(CC(=O)O)C(=O)O | 2.118%
3 | CC(C)c1nc(-c2ccnc(N3CCNCC3)n2)no1.Cl.Cl | -7.834%
4 | CS(=O)(=O)CC(=O)N1C[C@@H]2CN(Cc3ccoc3)CCO[C@@H]2C1 | -0.05269%
5 | Cc1nnc2n1CCN(Cc1ncc(-c3ccccc3)o1)C2 | -5.111%
6 | COCCn1cc(C(=O)N2CCCC2c2cc(C)on2)c2ccccc21 (configuration not stated) | -20.39%
7 | Cc1cc(C(=O)N2CCN(c3nc4c(C(C)C)cccc4s3)CC2)no1 | 88.51%
8 | CN1C[C@H](O)C[C@H]1c1nc(-c2ccc(OC(F)(F)F)cc2)no1 | -7.267%
9 | O=C(CSCC1CC1)N1CCCC(c2nccn2Cc2ccncc2)C1 (configuration not stated) | 27.98%
10 | Cc1nc(CN2CCc3ncnc(-c4ccc(F)cc4)c3CC2)cs1.O=C(O)C(F)(F)F | -9.802%
11 | CCCC1CN(CC(C)C)C(=O)c2cccnc2O1 (configuration not stated) | -5.035%
12 | CCn1ccnc1CNCC(c1ccc(C)s1)N1CCOCC1 (configuration not stated) | -18.67%
13 | CO[C@H]1CCN(C(=O)Cc2ccsc2)[C@@H]2CN(CC3CC3)C[C@H]12.O=C(O)C(F)(F)F | -6.3%
14 | Cc1ccc2c(n1)N(CC1CC1)CCN(C(=O)c1ccncc1F)C2.O=C(O)C(F)(F)F.O=C(O)C(F)(F)F | -13.11%
15 | O=C(Cc1ccccn1)N1CCN2C[C@H](Oc3cccc(F)c3)C[C@H]2C1.O=C(O)C(F)(F)F.O=C(O)C(F)(F)F | -12.23%
16 | Cn1ccnc1-c1nc(N2CCCCC2)ncc1-c1ccccc1F | -0.09407%
17 | O=C(NCCc1ccccc1)NCC(O)c1cccs1 (configuration not stated) | 20.6%
18 | O=C(O)C(F)(F)F.O=C(O)C(F)(F)F.c1cnc(N2C[C@H]3CN(CC4CCOC4)C[C@H]3C2)nc1 (some centres not stated) | -39.47%
19 | CN(Cc1c(F)cccc1Cl)C(=O)Cn1cnc(C#N)n1 | -1.386%
20 | O=C(O)C(F)(F)F.O=C(O)C(F)(F)F.O=C(O)C(F)(F)F.c1ccc(CN2CC[C@@H]3O[C@@H](COCCN4CCCC4)CC[C@@H]32)nc1 | -2.857%
21 | CCCS(=O)(=O)N1CC(=O)N(Cc2ccccc2OC)CC(O)C1 (configuration not stated) | 56.43%
22 | CN(C)Cc1cc(=O)n2c(n1)CN(CC1CC1)CCC2 | -15.16%
23 | CCc1cnc(CN(C(C)=O)C2CCN(CCc3ccccn3)C2)o1 (configuration not stated) | -12.32%

Row | SMILES | Percent Effect
24 | Cc1cccc(CN2C[C@@H]3CN(C(=O)c4cnoc4C)C[C@@H]3C2=O)n1.O=C(O)C(F)(F)F | -1.837%
25 | Cc1ccc(CN2CC[C@H]3NC(=O)CC[C@@H]32)o1.O=C(O)C(F)(F)F | -7.125%
26 | Cn1c(C2CC2)nc2c1CCN(Cc1nc(-c3ccsc3)no1)C2 | 13.01%
27 | Cc1ccc2[nH]c(CN(C)Cc3ccccc3C(=O)O)nc2c1 | -3.354%
28 | CCCn1cc(NC(=O)c2cccc(CN3CC[C@H](O)C3)c2)nn1 | 18.76%
29 | CCn1nc(C)c2nc(C)nc(NCCc3ccc(C)cc3)c21 | 69.41%
30 | Cc1cc(=O)[nH]c(-n2nc(C)c(CCC(=O)NCc3cccs3)c2C)n1 | 102.2%
31 | COCCNC(=O)C[C@@H]1COC[C@H]2CN(CC3CCOCC3)C[C@@H]12.O=C(O)C(F)(F)F | -14.59%
32 | CCCn1cc(-c2cc(-c3cc(CC)n[nH]3)c(C#N)c(N)n2)c(C)n1 | 41.25%
33 | CN1CCOC(CNCc2csc(C3CCCC3)n2)C1 (configuration not stated) | 51.17%
34 | COc1cc(-c2ccc(F)c3c2OC(CN)C3)cc(OC)c1OC (configuration not stated) | -5.435%
35 | O=C(CCC1CCCC1)N1CCC(c2cc3ncccc3c(O)n2)CC1 | 59.08%
36 | COc1ccc(CN2CCCC(N3CCCC3)C2)cc1Cn1cncn1 (configuration not stated) | -42.58%
37 | Cc1cc(N2CCN(Cc3ccnn3C)CC2)cc(C2CCCN2)n1.Cl (configuration not stated) | -17.02%
38 | Cl.Fc1cccc(CN2CCC(c3cc4ncccc4cn3)CC2)c1F | 102.4%
39 | Cc1c[nH]nc1C1CCCN1Cc1ncc[nH]1.O=CO (configuration not stated) | -1.504%
40 | O=C(O)C1(Oc2cccc(F)c2)CCN(C2CCOCC2)CC1 | 1.505%
41 | Cc1cccnc1C(Cc1ccsc1)NC(=O)Cn1cccnc1=O (configuration not stated) | -0.9287%
42 | O=C(O)C(F)(F)F.c1cnc(NCc2nnn3c2CN(Cc2ccco2)CCC3)nc1 | -16.16%
43 | CCn1nc(C(C)C)cc1C(=O)NCCCOC | 4.35%
44 | Cc1ccc(-c2cc(C3CCNCC3)nc(C)n2)cc1.Cl | -12.8%
45 | CCS(=O)(=O)N1CC(=O)N(Cc2ccccc2OC)CC(O)C1 (configuration not stated) | 62.67%
46 | Cc1noc(C)c1CN1CCC2(CC1)NC(=O)CC2c1ccccc1.O=C(O)C(F)(F)F (configuration not stated) | 5.51%

Row | SMILES | Percent Effect
47 | O=C(O)C(F)(F)F.c1cnc(NC2COC3(CCN(Cc4cc[nH]n4)CC3)C2)nc1 (configuration not stated) | -22.6%
48 | CC(C)Oc1cccc(CNC(Cc2ccsc2)c2nccs2)c1.Cl (configuration not stated) | 2.523%
49 | CC(C)Nc1nc(N2CCCC2)nc2c1CN(C(C)C)CC2 | 101.9%
50 | CS(=O)(=O)CCNCc1ccc(OCc2cscn2)cc1 | -2.969%
51 | CN1C(=O)CCC12CCCN(C(=O)c1ccncc1F)C2.O=C(O)C(F)(F)F (configuration not stated) | 38.17%
52 | Cn1cnc(S(=O)(=O)N2C[C@@H]3CC[C@H](C2)N(Cc2ccccn2)C3)c1 | 7.06%
53 | NCC1CN(c2nc(-c3ccccc3)nc3c2CCNCC3)CCO1 (configuration not stated) | 43.48%
54 | CSc1[nH]nc(NC(=O)c2ccccc2)c1C#N | -4.998%
55 | COC1CN(C(=O)CC(C)C)CCC(=O)N(C)c2ccccc21 (configuration not stated) | 33.11%
56 | COc1c(CNC(c2ccccc2)c2ccc(F)cc2)c(C)nn1C (configuration not stated) | -7.995%
57 | CC(NC(=O)c1cccc(CN2CCN(C)CC2)c1)c1ccccn1 (configuration not stated) | -15.12%
58 | Cc1ccc2cc(C(=O)NCCN3CCS(=O)(=O)CC3)c(C)nc2c1 | 96.87%
59 | CN(C)C(=O)[C@@]12CCO[C@@H]1CCN(Cc1ccc3c(c1)OCO3)C2.O=C(O)C(F)(F)F | 4.753%
60 | COCCn1c(-c2cccc(OC)c2)cnc1NC(=O)NCCC(C)C | 67.45%
61 | Cc1cccnc1N1CC2(CCN(Cc3cnn(C)c3)C2)C1.O=C(O)C(F)(F)F.O=C(O)C(F)(F)F | -17.77%
62 | COc1ccnc(N2Cc3cnc(C(C)(C)C)nc3C2)n1 | 14.25%
63 | O=C(NC[C@H]1OC[C@@H]2CN(Cc3ccco3)CC[C@@H]21)c1cccnc1.O=C(O)C(F)(F)F.O=C(O)C(F)(F)F | -10.25%
64 | O=C(CN1CCCC(c2ccn[nH]2)C1)Nc1nc2c(s1)CCC2 (configuration not stated) | 104%
65 | Cl.O=C(Nc1ccc(F)cc1)C(c1ccccc1)N1CCOCC1 (configuration not stated) | -22.41%
66 | COCCNC(=O)C(C)N1CCN(C)CC1.O=C(O)C(=O)O (configuration not stated) | 1.358%
67 | Cc1noc(C)c1CN(C)Cn1c(=O)oc2ccccc21 | -12.14%
68 | O=C(Cn1cccc2cc(-c3ccc(F)cc3)nc1-2)N1CCC(O)CC1 | -13.39%
69 | CCn1nc(C)c(NC(=O)c2cc(NC(=O)C3CC3)n(C)n2)c1C | -24.03%

Row | SMILES | Percent Effect
70 | CC(C)N(C)Cc1cnc2n1CCN(C(=O)NC1CCCC1)C2.O=C(O)C(F)(F)F | 7.687%
71 | Cc1nc(N)c2ccc(C3CCCN3)nc2n1.Cl (configuration not stated) | -2.129%
72 | Cc1ccc2nc(C3CCCN3Cc3csc(C)n3)[nH]c2c1 (configuration not stated) | 87.71%
73 | Cl.NCCC(=O)Nc1ccc(-c2ccccc2)cc1 | 3.2%
74 | CC(C)c1cc(NCC(O)CO)n2nccc2n1 (configuration not stated) | 7.568%
75 | Cc1noc(C)c1CN1C[C@@H]2COC[C@@H](CC(=O)N3CCCCO3)[C@@H]2C1.O=C(O)C(F)(F)F | -4.663%
76 | CCc1cc(NCCNc2ccncc2C)n2nc(C)c(C)c2n1 | 10.67%
77 | CCc1nnc(CSc2ccccn2)o1 | 0.1559%
78 | CCCc1nc(N2CCCN3CCC[C@H]3C2)c2cnn(C)c2n1 | -9.904%
79 | CC1CN(CC(=O)N2CCCC2)CCN1c1ccc2nncn2n1 (configuration not stated) | 15.46%
80 | CN1CC(=O)N(c2ccccc2)CC12CCN(C(=O)c1cccs1)C2.O=C(O)C(F)(F)F (configuration not stated) | -3.603%
81 | COCCNC(=O)c1cc(-c2cc[nH]n2)n2ccccc12.O=C(O)C(F)(F)F | -6.749%
82 | O=C(NCCc1c[nH]c2ccc(F)cc12)C1(n2cnnn2)CCCCC1 | 102.2%
83 | O=C(NCCc1ccccn1)C1(n2cnnn2)CCCCC1 | -1.374%
84 | CC(=O)N1CCc2c(nc(N(C)C)nc2NC(C)Cc2cccs2)C1 (configuration not stated) | 23.93%
85 | c1ccc(COc2ccccc2CNC2CCc3ncnn3C2)cc1 (configuration not stated) | 4.249%
86 | CN1Cc2cc(F)ccc2N(CC(O)C(F)(F)F)CCC1=O (configuration not stated) | 54.29%
87 | Nc1nc(CN2CCCCC2Cn2cncn2)nc2ccccc12 (configuration not stated) | -45.18%
88 | CC(=O)N1CC(=O)N(c2ccccc2)CC12CCN(Cc1ccoc1)C2.O=C(O)C(F)(F)F (configuration not stated) | -0.426%
89 | O=C(N1CCCC1)N1CCO[C@H]2[C@@H](Oc3ccccn3)CC[C@@H]21.O=C(O)C(F)(F)F | 0.1764%
90 | N#CC1(C(=O)NCCCNc2ccc(C(F)(F)F)cn2)CCCC1 | 102.8%
91 | Cc1ccc(C(=O)N2CCC3(CC2)CC(c2cnn(C)c2)CO3)cn1.O=C(O)C(F)(F)F (configuration not stated) | -3.038%
92 | Cc1ccc(CN2Cc3nnn(C)c3C(COCC3CC3)C2)s1.O=C(O)C(F)(F)F (configuration not stated) | -11.83%
